# A selection: hits, their analogues and other compounds. The true share with any hit is near 1.5%.
# Hsp90 block: tumor Hsp90 inhibitors, primary screen, cell lysate, fluorescence polarization, NCI-N417 lysate | Cy3B-geldanamycin FP displacement | inhibition, % at 30 µM | 64,000 tested, 0.35% active | Heat shock protein HSP 90-alpha (Homo sapiens), P07900;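 active means inhibition above 50%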
# HePTP inh: inhibitors of human HePTP phosphatase, primary screen, biochemical, absorbance, leukemia target | Tyrosine-protein phosphatase non-receptor type 7 (Homo sapiens), P35236 | recombinant HePTP phosphatase activity, OD absorbance | inhibition, % at 20 µM | 110,000 tested, 0.64% active | AID 521, 2006; in the data active means inhibition above about 50%
# Target sequence (P35236 whole entry, looked up): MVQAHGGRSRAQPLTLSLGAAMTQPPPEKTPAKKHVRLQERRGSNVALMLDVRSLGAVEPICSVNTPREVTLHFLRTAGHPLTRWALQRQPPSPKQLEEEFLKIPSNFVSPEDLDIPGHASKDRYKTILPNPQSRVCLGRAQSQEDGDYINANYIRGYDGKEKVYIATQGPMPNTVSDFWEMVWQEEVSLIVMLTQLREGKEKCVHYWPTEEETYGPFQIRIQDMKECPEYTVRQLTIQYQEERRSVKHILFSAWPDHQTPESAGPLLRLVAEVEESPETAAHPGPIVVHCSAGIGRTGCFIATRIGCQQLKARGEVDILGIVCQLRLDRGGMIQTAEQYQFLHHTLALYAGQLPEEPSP
# MKP-1 inh: MKP-1 phosphatase inhibitors, primary screen, biochemical, in vitro | Dual specificity protein phosphatase 1 (Homo sapiens), P28562 | 65,000 tested, 0.15% active | inhibition, %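 (compounds tested at a single concentration somewhere between 10 and 100 µM)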 | recombinant MKP-1, OMFP hydrolysis fluorescence;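 active means inhibition above about 50%, limit read from the data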
# PLAP activator: PLAP enzyme activators, biochemical, luminescence, HTS; activation fold at 20 µM; purified PLAP enzyme, luminescent substrate read-out; stronger effect = higher value; AID 696, 2007; Alkaline phosphatase, placental type (Homo sapiens), P05187; 96,000 tested, 1.2% active; in the data active means activation fold above about 2
# TNAP act DEA: human TNAP enzyme activators, primary screen, biochemical, luminescent, intermediate phosphate acceptor level; Alkaline phosphatase, tissue-nonspecific isozyme (Homo sapiens), P05186; purified TNAP, CDP-star luminescence, 100 mM DEA, 30 min; stronger effect = higher value; scale: 0 levamisole-inhibited, 1 vehicle-only enzyme; activation factor at 20 µM; 64,000 tested, under 10 active; AID 813, 2007;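 active means activation factor of at least 2 at 20 µM, relative to controls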
# Cdc25B inh: inhibitors of Cdc25B phosphatase catalytic domain, primary screen, biochemical, OMFP fluorescence; M-phase inducer phosphatase 2 (Homo sapiens), P30305; inhibition, %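 (compounds tested at 10 µM final in the well)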; recombinant Cdc25B, OMFP fluorescence Ex485/Em525; AID 368, 2006; 65,000 tested, 0.1% active; in the data active means inhibition above about 50%
# Hits are given with their value; 0 = inactive; ? = inconclusive; - = no result shown; ! = repeats disagree.
SMILES,Hsp90 block,HePTP inh,MKP-1 inh,PLAP activator,TNAP act DEA,Cdc25B inh
CCOC(=O)c1cnn(-c2ccc(Cl)cc2)c1C1CCN(C(=O)OC(C)(C)C)CC1,-,-,-,2.3,-,-
O=C(CCN1C(=O)/C(=C/c2cccc(Br)c2)SC1=S)NNC(=O)c1cccnc1,-,-,-,2.2,-,-
CCOC(=O)c1ccc(N2C(=O)c3n[nH]c(C)c3C2c2ccc(OC)c(OC)c2)cc1 (centres undefined),0,0,0,-,0,0
COC1=CC(CC(=O)c2ccc(OC)cc2)C(C(=O)c2ccccc2Cl)C=C1OC (centres undefined),-,94.7,-,-,-,-
CCOc1ccccc1NC(=O)NC1(C(=O)N2CCN3CCCC3C2)CCCCC1 (centres undefined),0,0,0,2.1,0,0
CCN1CC(O)=C(c2nc3ccccc3s2)C1=N,-,-,-,2.1,-,-
O=C(Cc1ccccc1)NC(NC(=O)Cc1ccccc1)c1cccc([N+](=O)[O-])c1,-,0,-,-,-,-
N#Cc1c(C(F)(F)F)cc(-c2cccs2)nc1SCC(=O)Nc1ccc(S(N)(=O)=O)cc1,-,73.2,-,-,-,-
O=C(NCc1cccnc1)C1c2ccccc2C(=O)N1Cc1ccco1 (centres undefined),57.4,0,0,0,0,0
Cc1nn(CC(=O)Nc2ccc(C(=O)N3CCCC3)cc2)c(=O)c2ccccc12,0,0,0,0,0,0
Cc1cc(C)cc(N2C(=O)NC(=O)/C(=C\c3ccc(I)o3)C2=O)c1,-,0,-,-,-,-
O=C(C1CCCO1)N1CCN(Cc2c(O)ccc3ccccc23)CC1 (centres undefined),-,-,-,2.4,-,-
O=C(NC1CCCCC1)NC1(C(=O)N2CCN3CCCC3C2)CCCCC1 (centres undefined),0,0,0,-,0,0
COc1ccccc1Nc1nc2ccccc2[nH]1,0,0,0,0,0,0
Cc1c(-c2ccc(Cl)cc2Cl)nc2ccccc2c1C(=O)NCc1ccc2c(c1)OCO2,-,103.3,-,-,-,-
Cc1ccc2nc(NC(=O)C3CC=CCC3C(=O)O)sc2c1 (centres undefined),-,0,-,-,-,-
COc1cccc(-c2nn(C)c3sc(C(=O)NCc4ccc5c(c4)OCO5)cc23)c1,0,0,0,2.2,0,0
O=C(CCCOc1ccccc1)Nc1ccc2c(c1)OCO2,-,0,-,-,-,-
COC(=O)c1ccc(CSc2nc3c(cnn3-c3ccc(C)cc3)c(=O)[nH]2)o1,0,-,0,-,-,0
COc1ccc(CCNc2cc(N3CCN(S(=O)(=O)N(C)C)CC3)ccc2[N+](=O)[O-])cc1OC,-,0,-,-,-,-
N/C(=N\OC(=O)Cc1ccccc1)c1ccccc1,-,0,-,-,-,-
CC(=O)NS(=O)(=O)c1ccc(NC(=O)c2ccc([N+](=O)[O-])cc2[N+](=O)[O-])cc1,-,69.8,-,-,-,-
CC(C)CCNC(=O)C1CCN(c2nc3ccccc3o2)CC1,0,0,0,0,0,71
O=C(CCc1ccccc1)Nc1nnc(-c2ccncc2)s1,-,0,-,-,-,-
Oc1cc(O)cc(/C=C/c2ccc(O)c(O)c2)c1,108.3,-,-,-,-,-
SMILES,Hsp90 block,HePTP inh,MKP-1 inh,PLAP activator,TNAP act DEA,Cdc25B inh
Cn1cnnc1SCC(=O)Nc1ccc2nc(SCc3ccccc3F)sc2c1,-,-,-,2,-,-
CCCCn1c(NC(=O)c2ccc(F)cc2)c(C#N)c2nc3ccccc3nc21,0,0,?,-,0,79.4
Cc1ccc(NC(=O)N2CCN(Cc3ccc4c(c3)OCO4)CC2)cc1,-,-,-,2,-,-
CCc1ccc(C(C(=O)NCc2ccc(OC)cc2)N(CCOC)C(=O)Cc2cccs2)cc1 (centres undefined),-,-,-,0,-,-
CCCC1=Nc2cc(C(=O)NCCCOCC)ccc2Sc2ccccc21,-,-,-,0,-,-
O=C1C2C3C=CC(C3)C2C(=O)N1/N=C/c1ccc(I)o1 (centres undefined),-,0,-,-,-,-
Cc1ccc(-n2nc(C)c(-c3cccc([N+](=O)[O-])c3)c2C)cc1Cl,-,0,-,-,-,-
CC(=O)N(C)c1ccc(NC(=O)c2cccc([N+](=O)[O-])c2)cc1,-,0,-,-,-,-
COc1ccc(OC)c(C2C(C(=O)/C=C/c3ccccc3)=C(O)C(=O)N2CCCCCC(=O)O)c1 (centres undefined),-,78,-,-,-,-
Cc1ccc(-n2[nH]c(=O)c(/C=c3/c(C)c(C#N)c4nc5ccccc5n4c3=O)c2O)cc1C,-,102,-,-,-,-
CC(=O)CC(=O)Nc1ccc(Br)cc1,-,0,-,-,-,-
COc1cc(/C=N/NC(=O)c2c(-c3ccccc3)noc2C)ccc1O,-,-,-,0,-,-
O=C1c2ccccc2NC(c2cccc(O)c2)N1Cc1ccco1 (centres undefined),-,0,-,-,-,-
COC(=O)C1=C(C)N(C)C(C)=C(C(=O)OC)C1c1ccsc1,0,105.1!,0,0,0,0
O=C1NC(=S)N(c2ccccc2F)C(=O)/C1=C/c1ccc(I)o1,-,104,-,-,-,-
COc1ccc(CN2CCN(Cc3ccccc3C(F)(F)F)CC2)cc1,-,0,-,-,-,-
O=C(c1cccn2c(=O)c3ccc(Cl)cc3nc12)N1CCN(Cc2ccc3c(c2)OCO3)CC1,0,0,64,0,0,0
Cc1cc(Cl)c(S(=O)(=O)Nc2ccc3c(c2)OCO3)cc1OCC(=O)NC1CCCCC1,-,-,-,0,-,-
Cc1nc2ccccc2c(=O)[nH]1,-,-,-,0,-,-
COc1ccc(OC)c(NC(=O)CN(c2ccc(Br)cc2)S(C)(=O)=O)c1,-,0,-,-,-,-
C=CCn1c(Cc2nc3ccc(Cl)cc3[nH]2)n[nH]c1=S,0,0,0,2.4,0,0
COc1ccc2occ(C(=O)c3ccccc3Cl)c(=O)c2c1,-,0,-,-,-,-
O=C(Nc1ccc(-c2nc3ccccc3s2)c(O)c1)c1ccc2c(c1)OCCO2,-,67.9,-,-,-,-
CCN=C1S/C(=C\c2ccc(I)o2)C(=O)N1CC,-,0,-,-,-,-
CC12CC(NC(=O)N1c1cccc(C(=O)N3CCN(c4ccccc4)CC3)c1)c1ccccc1O2 (centres undefined),0,0,0,0,0,0
SMILES,Hsp90 block,HePTP inh,MKP-1 inh,PLAP activator,TNAP act DEA,Cdc25B inh
COC(=O)c1ccc(Nc2cc(C)nc3ncnn23)cc1,0,0,0,2.2,0,0
O=C(Cn1nnc(-c2ccccc2)n1)OCc1ccccc1,0,0,0,0,0,72.1
COc1cc(/C=C2/C(=O)N(c3ccccc3)N=C2C)cc(I)c1O,-,0,-,-,-,-
CCOC(=O)c1ccc(-c2ccc(/C=C3/SC(=S)N(CC(=O)O)C3=O)o2)cc1,-,54.5,-,-,-,-
CC(C)(C)c1nn(-c2ccccc2)c2[nH]c(=O)c(CNCc3ccco3)cc12,0,0,0,2.4,0,0
COc1ccc(Oc2cn[nH]c2-c2ccc(O)cc2O)cc1,0,0,0,2.2,0,0
CC(C)CC(NS(=O)(=O)c1ccc2c(c1)oc(=O)n2C)C(=O)N1CC=C(c2ccccc2)CC1 (centres undefined),0,0,0,2.5,0,0
COc1ccc(C(=O)c2cn[nH]c2-c2cc(Cl)ccc2O)cc1,0,0,0,2.2,0,0

# Source: PubChem
